What all share (type): functional
Experiment [1] deals with Solute carrier family 2, facilitated glucose transporter member 1 (Homo sapiens) (UniProt P11166). The experiment can be described thus: ST_JUDE_LEISH: Cytotoxicity at 2uM final concentration against transgenic Leishmania Mexicana promastigotes LmGLUT1 that are glucose transport deficient and complemented with the human glucose transporter GLUT1. Activity is measured by DNA content using SYBR green in vitro.

Experiment [2] addresses Hexose transporter 1 (Plasmodium falciparum) (UniProt O97467). The experiment can be described thus: ST_JUDE_LEISH: Cytotoxicity at 2uM final concentration against transgenic Leishmania Mexicana promastigotes LmPfHT that are glucose transport deficient and complemented with the Plasmodium falciparum hexose transporter. Activity is measured by DNA content using SYBR green in vitro.

In experiment [3] the target is Glucose transporter (Leishmania mexicana) (UniProt O61059). The experiment can be described thus: ST_JUDE_LEISH: Cytotoxicity at 2uM final concentration against transgenic Leishmania Mexicana promastigotes LmGT2 that are glucose transport deficient and complemented with the L. Mexicana glucose transporter 2. Activity is measured by DNA content using SYBR green in vitro.

Molecules are shown by their SMILES.

Solute carrier family 2, facilitated glucose transporter member 1 (Homo sapiens), sequence (P11166 whole entry): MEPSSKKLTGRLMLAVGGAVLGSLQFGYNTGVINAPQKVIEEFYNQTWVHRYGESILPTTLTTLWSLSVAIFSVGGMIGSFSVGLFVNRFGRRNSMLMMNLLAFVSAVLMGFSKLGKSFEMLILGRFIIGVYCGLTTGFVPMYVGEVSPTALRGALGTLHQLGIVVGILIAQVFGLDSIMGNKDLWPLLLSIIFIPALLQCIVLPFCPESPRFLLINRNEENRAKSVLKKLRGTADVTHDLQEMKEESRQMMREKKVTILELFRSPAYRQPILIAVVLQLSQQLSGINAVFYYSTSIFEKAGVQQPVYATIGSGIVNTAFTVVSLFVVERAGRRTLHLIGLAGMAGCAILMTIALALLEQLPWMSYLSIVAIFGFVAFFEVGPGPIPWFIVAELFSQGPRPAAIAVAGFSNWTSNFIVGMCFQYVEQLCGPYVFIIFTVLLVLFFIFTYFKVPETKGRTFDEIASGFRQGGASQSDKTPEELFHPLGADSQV

Turning to `N#Cc1cccc(C(=O)Nc2cccc(-c3ccc(CN4CCCC4)cc3)c2)c1`, the inhibition (as a rule, the relative decrease from the control value, in per cent) turned out to be 1.56% in experiment [1], 2.56% in experiment [2] and 2.89% in experiment [3].
The like results for `O=C(/C=C/c1cccc(C(F)(F)F)c1)NCCCCCN1CCC(c2c[nH]c3ccccc23)CC1` were, in that order, 4.06%, 3.58% and 1.4%.
Consider `COc1cc(CCNC(=N)/C=C/c2ccc(Cl)cc2)ccc1Cl`, for which the inhibition in experiment [1] is 2.51%; in experiment [2] it was 2.01%; in experiment [3] it was -0.39%.

The values are drawn from ChEMBL document CHEMBL3433997, “St. Jude Leishmania screening dataset” (2016).
